Data: PubChem BioAssay AID811 (The Scripps Research Institute Molecular Screening Center, 2007)
The whole screen tested about 16,000 compounds, of which about 10 (0.06%) were called active. No stated cut-off is given here; in the data, active means inhibition above about 45%; inactive means the rest. Only a selection was taken, and actives are over-represented in it overall.

molecular target: Toll-like receptor 4 (Homo sapiens) (UniProt O00206); assay: inhibitors of human TLR4-MyD88 binding (AID 811); settings: Cell-based TLR4-MyD88 binding inhibition assay; at 10 µM; stronger effect = higher value
Sequence (O00206 whole entry, looked up): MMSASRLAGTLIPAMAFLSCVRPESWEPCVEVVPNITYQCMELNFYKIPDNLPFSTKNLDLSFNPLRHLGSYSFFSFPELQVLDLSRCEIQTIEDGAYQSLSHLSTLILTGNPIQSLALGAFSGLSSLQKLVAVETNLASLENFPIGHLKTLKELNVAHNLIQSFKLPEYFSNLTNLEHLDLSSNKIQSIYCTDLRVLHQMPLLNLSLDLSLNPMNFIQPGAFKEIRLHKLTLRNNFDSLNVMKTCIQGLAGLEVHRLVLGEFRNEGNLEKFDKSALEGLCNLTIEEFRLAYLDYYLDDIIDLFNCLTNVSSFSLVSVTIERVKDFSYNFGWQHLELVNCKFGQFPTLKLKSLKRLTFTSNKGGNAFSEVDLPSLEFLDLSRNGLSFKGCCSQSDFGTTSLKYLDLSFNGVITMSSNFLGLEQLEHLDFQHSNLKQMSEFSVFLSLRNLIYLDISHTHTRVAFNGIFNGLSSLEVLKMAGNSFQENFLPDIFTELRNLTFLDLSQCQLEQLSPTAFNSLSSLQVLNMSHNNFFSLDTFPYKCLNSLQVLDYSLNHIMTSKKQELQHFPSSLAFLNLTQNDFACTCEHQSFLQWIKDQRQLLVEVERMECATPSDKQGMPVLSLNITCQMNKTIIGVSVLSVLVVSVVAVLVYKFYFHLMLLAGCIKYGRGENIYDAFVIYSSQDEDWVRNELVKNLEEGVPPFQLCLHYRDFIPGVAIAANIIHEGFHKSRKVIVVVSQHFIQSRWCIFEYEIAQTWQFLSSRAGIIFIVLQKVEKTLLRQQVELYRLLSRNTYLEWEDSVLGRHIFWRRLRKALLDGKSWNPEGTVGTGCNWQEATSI

inhibition, inactive:
Fc1cccc(Cl)c1CSc1nccn1-c1cccnc1 5.59%, O=C(OCc1ccco1)c1cnc(Nc2ccc(OC(F)(F)F)cc2)nc1C(F)(F)F 11.4%, N#Cc1nc(-c2ccccc2)c(-c2ccccc2)nc1C#N 9.3%, COC(OC)c1ccnc(SCC(=O)Nc2ccc(C(C)C)cc2)n1 -8.52%, CCOC(=O)Cn1sc2nc(C)cc(C)c2c1=O -2.32%, Cc1cc(NC(=O)c2cc(-c3ccccc3)c(C(F)(F)F)s2)no1 -1.45%, Cc1cc2c(cn1)C(=O)c1ccccc1-2 -3.73%, Clc1cncc(Cl)c1N/N=C/C1CC2C=CC1C2 (configuration not stated) 5.74%, N/C(=N\OC(=O)c1ccc(Cl)cc1)c1cccc(CS(=O)(=O)c2ccccn2)c1 -5.81%, O=[N+]([O-])c1ccc(N2CCC2)cc1 8.05%, O=C(O)CCC(=O)Nc1ccc2c(c1)OCCCO2 -5.34%, Cn1cc(C(=O)c2ccc(Cl)cc2)cc1/C=C(\C#N)S(=O)(=O)c1ccc(C(F)(F)F)cn1 -4.67%, O=C(CSc1nc2ccccc2o1)N1CCC(n2cccc2)CC1 -8.01%, CCOC1=NC(C(F)(F)F)(C(F)(F)F)N=C(N2CCOCC2)O1 0.2%, CCOC(=O)c1cc(Sc2ccccc2N)cc(C(=O)OCC)n1 -13.8%, CC(C)CC(F)Cc1cnc(=O)[nH]c1 (configuration not stated) -2.36%, O=[N+]([O-])c1ccc2ncccc2c1-n1cccc1 2.94%, Cn1c(CN2C(=O)CSc3ccc(C(F)(F)F)cc32)nnc1SCC(=O)c1ccccc1 -0.94%, Cc1cc(S(=O)(=O)O/N=C(\N)c2snnc2C)cc(C)c1F 11.7%, Cc1ccc2c(c1)C(=O)C(=O)S2 6.48%, Cc1ccc2oc(=O)n(CC/C(N)=N/OC(=O)c3ccc(C(F)(F)F)nc3C)c2c1 8.34%, CCOCCOCCN(CC)c1ccc(N=Nc2c(C#N)cc([N+](=O)[O-])cc2C#N)c(NC(C)=O)c1 -2.49%, O=C(O)c1onc2ccccc12 -3.17%, CC(=O)OCC(=O)[C@@]1(O)[C@H](C)CC2C3CCC4=CC(=O)C=CC4(C)C3=CCC21C (some centres not stated) -5.02%, O=C(O)CC1(CC(=O)NCc2ccco2)CCCCC1 -10.3%, Cc1cc2nsnc2cc1Cl 0.39%, CC(=O)OCc1ccc(COC(C)=O)c(OC(C)=O)c1OC(C)=O -11.5%, O=C1C2C3C=CC(O3)C2C(=O)N1OCc1ccc(OC(F)(F)F)cc1 (configuration not stated) 4.1%, CC(=O)c1nnc2cc(C)nn2c1C 3.88%, O=C(Nc1ccc(OCc2ccccc2)cc1)Nc1ccc2c(c1)C(=O)OC2 -6.75%, O=[N+]([O-])c1ccc(C2CC2(Br)Br)cc1 (configuration not stated) 11.1%, Cc1cccc(-c2noc(NC(=O)O/N=C/c3ccccc3)n2)c1 5.92%, O/N=C/c1sccc1Oc1ccccc1 0.35%, FC(F)(F)c1ccc(Cl)c(NC(=S)NN=C2CCCCCC2)c1 0.56%, CC(C)(C)NC(=O)[C@@H]1C[C@@H]2CCCC[C@@H]2CN1C(=O)c1ccno1 2.92%, O=S(=O)(CCN1CCC(C(F)(F)F)CC1)c1ccccc1 -7.12%, CSc1nccc(-c2ccc(S(=O)(=O)n3nc(C)c(Br)c3C)s2)n1 2.65%, CC(C)CCOS(=O)(=O)c1ccc2c(c1)Cc1cc(S(=O)(=O)OCCC(C)C)ccc1-2 4.69%, COC(=O)CCN1CCc2cc(N=Nc3ccc(C(F)(F)F)cc3)ccc21 3.28%, O=c1[nH]c2c(=O)[nH]c(=S)[nH]c2nc1/C=C(\O)c1ccccc1 -4.76%, CCOC(=O)c1nnc2c(Br)c(C)nn2c1C 0.26%, CC1=CC(=O)C(CCC2=CC(=O)C(C)=CC2=O)=CC1=O -7.79%, CC(C)(C)C(=O)NNC(=O)c1ccc(Oc2ccc(C3SCCS3)cc2)o1 -1.82%, NS(=O)(=O)c1cccc(NC(=O)c2ccccc2)c1 2.32%, COC(=O)c1cnc(Oc2ccc(N)cc2)cc1C(F)(F)F -9.53%, O=C(NNC(=S)Nc1ccc(S(=O)(=O)N2CCCCC2)cc1)c1ccncc1 7.23%, N/N=c1/nc2sccn2c2ncccc12 -0.03%, O=c1cc(-c2ccccc2)sc2ccc(Cl)cc12 5.03%, CSc1ccc(C(F)(F)F)cc1C(=O)/C=C/N(C)C -5.34%, Cc1ccc2sc(NC(=O)NC(=O)c3c(Cl)cccc3Cl)nc2c1 -10.8%, c1ccc(-n2cccc2)c(N2CCCCC2)c1 -11.1%, Cc1ccc(CC(=O)c2cccnc2)cc1 3.89%, O=C(O)CC(CC(=O)N1CCOCC1)c1ccccc1 (configuration not stated) -5.3%, NC(=O)c1c(C(F)(F)F)cc(C(F)(F)F)cc1C(F)(F)F -6.47%, CN(C(=O)Nc1ccc(Cl)cc1)n1cnc2ccccc2c1=O -8.6%, O=C(O)CCC(=O)Nc1ccccc1 0.27%, O=C(O)c1nccnc1C(=O)NCCSCc1c(F)cccc1Cl -7.53%, FC(F)(F)c1ccc(-n2cn[nH]c2=S)cc1 -1.09%, O=C(Nc1ccc(I)cc1Cl)C(=S)NCc1cccs1 3.66%, Cc1onc(-c2ccccc2)c1C(=O)Nc1ccc(/C(C#N)=C/c2ccccn2)cc1 -8.57%, Cc1cc(/C(N)=N/OC(=O)c2cccs2)c(-c2ccccc2)o1 3.39%, O=S(=O)(c1ccc(Cl)c(Cl)c1)N1CCc2c([nH]c3ccccc23)C1C(F)(F)F (configuration not stated) 0.92%, O=S(=O)(c1ccc(Cl)s1)N1CCN(c2ccccc2)CC1 -1.65%, NS(=O)(=O)c1cc(Br)ccc1I -0.48%, COc1ccc(COCC(O)CN2CCN(c3ccc(C(F)(F)F)cn3)CC2)cc1 (configuration not stated) -3.92%, C/C(=N\NC(N)=S)c1csc(-c2ccccc2)n1 -3.92%, O=C1CCN(Cc2ccccc2)C(=O)N1c1ccc2c(c1)CCO2 -14.4%, CSc1nc(N)c2ccccc2n1 -9.58%, Cc1ccc(N=C2SC3(CC3)C(=O)N2c2ccc(C)cc2)cc1 -5.53%, Cc1noc(C)c1S(=O)(=O)Nc1cc(C(F)(F)F)ccc1N1CCOCC1 3.25%, O=C(NCc1ccccc1)c1cc2sccc2s1 3.11%, CN(C)C(=O)Nc1ccc(C(C)(C)C)cc1 -8.78%, O=C(NNC(=S)Nc1ccccc1Cl)c1ccc(OC(F)(F)F)cc1 6.01%, N#CCCN(CCc1ccccn1)S(=O)(=O)c1ccc2c(c1)CCO2 3.85%, Cc1nnsc1C(=O)N/N=C/c1ccccc1Cl -4.11%, O=S(=O)(CCSc1ccc(C(F)(F)F)cn1)CCSc1ccc(C(F)(F)F)cn1 2.94%, Cc1cc(S(=O)(=O)Oc2ccc(OCc3ccccc3)cc2)c(C)cc1Cl 9.02%, Cc1c(N/N=C(\C#N)c2nc3ccccc3[nH]2)c(=O)n(-c2ccccc2)n1C 3.99%, N/C(Cc1ccc(F)cc1F)=N\OC(=O)c1cccc(C(F)(F)F)c1 2.07%, CC(C)(C)C(=O)OCC(N)=S -7.02%, Cc1noc(C)c1S(=O)(=O)N1CCN(C2c3ccccc3-c3ccccc32)CC1 -0.47%, NC(=O)c1ccccc1OCCOc1ccccc1C(N)=O -25.3%, COc1ccc(-c2csc(-c3cc(C)on3)n2)cc1 7.05%, Cc1ccccc1C(=O)NNC(=O)c1ccccc1C1=NCCCN1 4.96%, CC(C)(C)NC(=O)N/N=C/c1[nH]ncc1Br 20.8%, O=C(Nn1cnnc1)c1cccs1 1.09%, CCOC(=O)Cc1nnc(-c2ccc(Cl)cc2)o1 -0.7%, COC(C)(OC)c1ccc(C#N)c(=S)[nH]1 -5.59%, c1csc(-c2ccc(-c3ccon3)s2)c1 -1.22%, Cc1nc(C(=O)NNC(=S)Nc2ccccc2C(F)(F)F)cs1 -3.73%, CC1(C)CCc2cc(-c3ccnc(SCC(=O)c4ccccc4)n3)ccc2O1 -13.2%, CN(C)c1cccc2c1c(NC(=O)Nc1ccc(OCc3ccccc3)cc1)nn2C -5.12%, CC(=O)Nc1ccc(C)cc1N=Cc1ccncc1 -3.13%, O=C(/C=C/c1cccc2ccccc12)N1CCCCC1 2.1%, CCOC(=O)Cn1cc(Cl)ccc1=O -0.56%, CCOC(=O)CNC(=O)CCc1cc(OC)c(OC)c(OC)c1 -5.89%, O=C(O)c1cnc(NCc2ccccc2)s1 -1.62%, CC(=O)OC1=CCC2C3CC[C@@]4(C)CC(OC(C)=O)CCC4(C)C3C(OC(C)=O)CC12C (some centres not stated) 5.37%, N#CC(Cc1ccccc1)Sc1ccccc1 (configuration not stated) 5.75%, O=C(Oc1ccc(Cl)cc1)c1snnc1-c1ccccc1 -12.5%, CCc1cnc(NS(=O)(=O)c2cc(Cl)sc2Cl)nc1-c1c(F)cccc1F -8.06%, NC(=NC(=O)CCn1c(=O)oc2ccccc21)c1cc(Cl)cc(Cl)c1 -2.8%
